EPAC1 antagonist: antagonists of human EPAC1. EPAC1 GEF assay, Rap1b-BODIPY-GDP exchange fluorescence. O95398. Potency, µM (series often up to 115 µM), inactives show at the highest dose activity change, negative = inhibition, hits mostly inhibitors. 360,000 compounds, 0.14% hits;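 also: plate controls were vehicle for no effect and positive control for full effect; nearly all actives have a fitted effect of over 50% in size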
EPAC2 antag: blocks human EPAC2 exchange factor; 360,000 compounds, 0.18% hits; Potency, µM (doses to about 114 µM), for inactives: top-dose activity, negative = inhibition, hits mostly inhibitors; EPAC2 GEF exchange of Rap1B-BODIPY-GDP, fluorescence; also: % is scaled to controls: 0 for no effect and ±100 for the full control effect; nearly all actives have a fitted effect of over 45% in size
Target sequence (Q8WZA2 whole entry, looked up): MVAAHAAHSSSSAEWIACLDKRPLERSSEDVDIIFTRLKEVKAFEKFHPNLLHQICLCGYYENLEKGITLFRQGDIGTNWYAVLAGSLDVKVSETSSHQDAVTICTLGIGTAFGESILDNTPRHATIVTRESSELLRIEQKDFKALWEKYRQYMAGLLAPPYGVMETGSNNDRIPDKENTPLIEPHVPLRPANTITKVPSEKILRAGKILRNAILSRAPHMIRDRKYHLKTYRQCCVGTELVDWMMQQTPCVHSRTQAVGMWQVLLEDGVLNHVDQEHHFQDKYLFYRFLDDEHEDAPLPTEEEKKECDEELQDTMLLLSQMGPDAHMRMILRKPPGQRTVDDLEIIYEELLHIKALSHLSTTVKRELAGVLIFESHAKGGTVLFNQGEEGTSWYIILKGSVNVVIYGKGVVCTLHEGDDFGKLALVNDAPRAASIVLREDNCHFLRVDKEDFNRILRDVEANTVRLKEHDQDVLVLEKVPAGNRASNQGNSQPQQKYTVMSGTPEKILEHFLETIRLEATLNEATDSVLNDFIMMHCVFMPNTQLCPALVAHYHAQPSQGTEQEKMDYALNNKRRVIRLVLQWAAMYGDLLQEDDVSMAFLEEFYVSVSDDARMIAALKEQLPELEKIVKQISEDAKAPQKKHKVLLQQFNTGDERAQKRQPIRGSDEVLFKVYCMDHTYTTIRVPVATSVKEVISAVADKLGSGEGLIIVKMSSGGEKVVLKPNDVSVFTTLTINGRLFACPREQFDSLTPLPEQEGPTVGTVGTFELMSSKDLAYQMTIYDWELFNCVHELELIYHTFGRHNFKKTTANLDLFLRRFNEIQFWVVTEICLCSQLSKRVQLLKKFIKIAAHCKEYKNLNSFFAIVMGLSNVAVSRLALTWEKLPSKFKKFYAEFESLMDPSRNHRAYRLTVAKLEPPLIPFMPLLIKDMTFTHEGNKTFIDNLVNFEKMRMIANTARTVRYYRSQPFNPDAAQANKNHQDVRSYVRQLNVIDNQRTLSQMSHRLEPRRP
EPAC1 ag: activates human EPAC1 exchange factor; O95398; EPAC1 agonist qHTS, biochemical assay; response scale: 100% = response to 6.5 mM cAMP; Potency, µM (highest dose often 154 µM), inactives show at the highest dose activation, usual class: activators; 360,000 compounds, 0.073% hits; AID 720707; also: nearly all actives have a fitted effect of over 60% in size
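Normalized to 6.5 mM cAMP, activity reflects EPAC1-catalysed release of BODIPY-GDP from Rap1B, followed kinetically over 30 min at 480 nm excitation, 540 nm emission. Reaction contained 100 nM EPAC1, 250 nM Rap1B-BODIPY-GDP, 50 uM GDP.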
TDP1 block: inhibitors of human tyrosyl-DNA phosphodiesterase TDP1. Q9NUW8. recombinant TDP1, AlphaScreen DNA substrate cleavage. Potency, µM (highest dose often 130 µM), inactives show top-dose activity change, negative = inhibition, most hits filed as inhibitors. 350,000 compounds, 0.28% hits; also: % is scaled to controls: 0 for no effect and ±100 for the full control effect; nearly all actives have a fitted effect of over 40% in size
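Here, a 5' biotin and 3' phosphotyrosine-FITC DNA oligonucleotide reports Tdp1 activity: intact substrate bridges AlphaScreen beads, while cleavage leaves a 3' phosphate and drops signal. All incubations at room temperature.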
EPAC2 ag: EPAC2 (human) agonism. EPAC2 activation, biochemical qHTS; response scale: 100% = 6.5 mM cAMP response. Potency, µM (series often up to 154 µM), inactives show top-dose activation, most hits filed as activators. 360,000 compounds, 0.079% hits; also: nearly all actives have a fitted effect of over 50% in size
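Exchange assay: 100 nM EPAC2 with 250 nM Rap1B-BODIPY-GDP and 50 uM GDP. Fluorescence (ex 480/em 540 nm) read every 5 min for 30 min at room temperature. Data normalized to 6.5 mM cAMP as agonist control.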
ERG-DNA inh: inhibitors of human ERG Ets domain-DNA interaction. 370,000 compounds, 0.028% hits. P11308. Potency, µM (highest dose often 76.9 µM), for inactives: at the top dose FP activity, negative = inhibition, actives largely listed as inhibitors. fluorescence polarization, His-ERG Ets domain / labelled DNA; active = well fitted inhibition curve with a large enough effect in the polarisation, with a control signal flat; inconclusive = small, poorly fitted or top-dose-only effect, or effect the other way, or a change in a side signal; inactive = no such curve, though single readings can be large or run the other way; the % refers to the polarisation;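 also: polarization taken with two DNA probes labelled with fluorescein and Texas red; % of control where 0% means no effect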
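His-tagged ERG Ets domain (1 uM in the protein solution; 300mM KCl, 50mM Tris-HCl, 1mM EDTA, 1mM DTT, pH 7.5) received compound, then a probe mix of 5 nM fluorescein-DNA and 100nM Texas-615-DNA. Fluorescence polarization was read for both dyes.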
Starred values were filed as active, the others as inactive; i = inactive; u = inconclusive; x = no result given; ! = not active in a repeat; [ ] = another dose, or the depositor's remark. In the library only some 0.54% were active in any assay of this set; here they are far more common. Unless noted, calls follow the shape of the dose curve; as a rule, active = well fitted curve in the direction sought with a large enough effect; inconclusive = small, poorly fitted or top-dose-only effect, or another doubt; inactive = no such curve, though single readings can be large; an effect the other way counts as inactive or inconclusive. Potency is read from the fitted curve at half-maximal effect.

SMILES	EPAC1 antagonist	EPAC2 antag	EPAC1 ag	TDP1 block	EPAC2 ag	ERG-DNA inh
CCOc1ccc(S(=O)(=O)Nc2cc(NS(=O)(=O)c3ccc(OCC)cc3)cc(C(=O)O)c2)cc1	-8%	u	-9%	3.5µM*	-11%	12%
O=C(COc1ccc(F)cc1)Nc1nccs1	-8%	182%	-1%	0%	35µM*	4%
CCOC(=O)[C@H]1[C@H]2COc3ccc(C)cc3[C@@H]2N2C(=O)c3ccc(C)cc3NC(=O)[C@@]12C	10%	17%	u	6%	79µM*	-1%
O=c1[nH]c(/C=C/c2cccc3ccccc23)nc2ccccc12	-7%	-5%	-4%	5%	4%	13%
C=CCn1c(SCC(=O)Nc2sc3c(c2C#N)CCC(C)C3)nc2cc(C(=O)O)ccc2c1=O (configuration not stated)	u	-13%	23%	45µM*	15%	1%
CCC1=NN(C(=O)c2ccc(Br)cc2)C(O)(c2ccccc2)C1 (configuration not stated)	88%	-7%	112µM*	3%	1%	-7%
O=C(Nc1cc(Cl)ccc1Cl)c1ccco1	2%	0%	1%	x	3%	-1%
COc1ccccc1N1CCN(c2ccc3c(c2)S(=O)(=O)c2cccc(C(=O)NCC4CC4)c2C3=O)CC1	22µM*	u	-39%	x	17%	x
NS(=O)(=O)c1ccc(S(=O)(=O)N2CCN(c3nc(-c4cccs4)nc4ccccc34)CC2)cc1	x	x	x	3%	x	x
O=C(CSc1nnc(SCc2ccccc2)s1)N/N=C/c1c[nH]c2ccccc12	u	-8%	-1%	10µM*	7%	1%
CCOc1ccccc1C(=O)N/N=C/c1ccoc1	7%	-5%	13%	50µM*	3%	-5%
O=C(OCC(=O)N1CCN(C(=O)COC(=O)c2ccccc2NCCO)CC1)c1ccccc1NCCO	2%	2%	13%	x	1%	2%
O=C1NN(c2cccc(Br)c2)C(=O)/C1=C/c1ccc(-c2cc([N+](=O)[O-])ccc2O)o1	-17%	40µM*	-6%	x	-14%	2%
Cn1c(N)c(C(=O)CSc2nnc(-c3c[nH]c4ccccc34)n2C2CC2)c(=O)[nH]c1=O	u	50µM*	10%	-11%	63µM*	-5%
O=C1CCc2cc([S+](=O)([O-])Nc3ccc(N[S+](=O)([O-])c4ccc5c(c4)CCC(=O)N5)cc3)ccc2N1	x	x	x	0%	x	x
Cc1cc(C(=O)O)ccc1-c1ccc(/C=C2\SC(=O)N(CC(=O)Nc3ccc4c(c3)OCO4)C2=O)o1	x	x	x	8.9µM*	x	x
C=CCN1C(=O)/C(=C2/Sc3ccccc3N2CC)SC1=S	8%	16%	-12%	x	5%	2%
NS(=O)(=O)Nc1c(Br)cc(Br)c2cccnc12	x	x	x	0%	x	x
Cc1ccc(O)c(NC(=O)c2noc3c2CCCC3)c1	x	x	x	0%	x	5%
C=CC(=O)OCC(CO)(COC(=O)C=C)COC(=O)C=C	x	x	x	4%	x	x
COc1ccc(-c2cc(=O)oc3c(O)c(O)ccc23)cc1	35µM*	-16%	1%	x	2%	5%
O=C(COC(=O)C1CC2C=CC1C2)NCc1ccco1 (configuration not stated)	-13%	1%	1%	28µM*	u	-6%
CCc1cc(=O)oc2c(C)c(OCC(=O)Nc3ccc(S(=O)(=O)N(CC)CC)cc3)ccc12	x	x	x	x	x	2%
Cc1cc(C)c(C(=O)C(C)OC(=O)c2ccccn2)cc1C (configuration not stated)	-11%	-5%	-16%	7%	3%	-12%
COc1ccc(-n2nnnc2SCC(=O)c2ccc(O)c(O)c2)cc1	45µM*	-2%	1%	2%	10%	-3%
SMILES	EPAC1 antagonist	EPAC2 antag	EPAC1 ag	TDP1 block	EPAC2 ag	ERG-DNA inh
Cc1cccc(Cn2c(=O)oc3ccc(C)cc32)c1	-3%	79µM*	-4%	x	-3%	-24%
Cc1ccc(NS(=O)(=O)c2ccc3ccccc3c2)cc1C	x	x	x	-2%	x	x
COC(=O)c1ccccc1S(=O)(=O)Nc1cc(=O)c2ccccc2[nH]1	x	x	x	2%	x	x
COc1ccc(/C=C2/SC(=S)N(NS(=O)(=O)c3ccccc3)C2=O)cc1	u	u	-9%	0%	7%	-3%
Oc1ccc(C2=Nn3c(nnc3-c3ccco3)SC2)cc1O	45µM*	u	-1%	-5%	28%	-9%
CSc1nc(C)cc(C)c1S(=O)(=O)c1ccccc1C	-17%	35µM*	13%	-5%	21%	0%
COc1ccc(C(=O)Oc2ccc(/C=N/Nc3ccc(Cl)c(C(=O)O)c3)cc2OC)cc1	-26%	20µM*	-2%	7%	-16%	-2%
COc1ccc2cc3cc(C(=O)NCc4ccc(C)cc4)oc3nc2c1	x	x	x	2%	x	-2%
Cc1ccccc1NC(=O)CN1C(=O)S/C(=C\c2ccc(-c3cc(C(=O)O)ccc3C)o2)C1=O	-46%	72%	-3%	x	-18%	-4%
COc1ccccc1/C=C1\SC(=S)N(NS(=O)(=O)c2ccccc2)C1=O	56µM*	u	5%	x	-5%	-1%
O=C(Cc1ccccc1)NCC(=O)OCC(=O)c1ccc2ccccc2c1	x	x	x	1%	x	x
O=C(CCc1n[nH]c(=O)[nH]c1=O)N/N=C/c1ccco1	-17%	-6%	-2%	22µM*	1%	2%
CC(=O)Nc1ccc(OCc2cccc(-c3nc4ccccc4c(=O)n3Cc3ccco3)c2)cc1	x	x	x	0%	x	x
COC(=O)Cc1c(C)c2ccc(OC(=O)c3ccco3)cc2oc1=O	-5%	2%	3%	4%	6.3µM*	4%
O=C(CSc1nc(-c2ccc(F)cc2)nc2c1Cc1ccccc1O2)Nc1cccc(C(=O)O)c1	u	-15%	-7%	4µM*	0%	1%
O=C(O)CN1C(=O)/C(=C\c2cc(Br)ccc2OCc2ccc(Cl)cc2)SC1=S	u	50µM*	-2%	x	-2%	5%
CC(SC1=NS(=O)(=O)c2ccccc21)C(=O)O (configuration not stated)	x	x	x	-1%	x	x
COc1cccc(C)c1NC(=O)C(OC(=O)CNC(=O)c1ccccc1)c1ccccc1 (configuration not stated)	x	x	x	1%	x	x

Assay outcomes from PubChem BioAssay.
